Measured values published in PubChem BioAssay (Tox21).
Several values for one entry are separate records, joined by “and”; a condition that tells them apart may be missing. Equal entries are not always repeated. Records with an inconclusive call do not appear. More than one record can exist for a structure, and the calls need not agree. Activity calls are given as the source filed them. Calls follow the shape of the dose curve; as a rule, active = well fitted curve in the direction sought with a large enough effect in the repeat runs; inconclusive = weak or mixed curves; inactive = no such curve, though single readings can be large; an effect the other way counts as inactive or inconclusive.

Assays:
[1] = Human pregnane X receptor (PXR) small molecule agonists, qHTS cell viability counter screen (AID 1346977); also: nearly all actives have a fitted effect of over 50% in size; also: potency is read from the fitted curve at half-maximal effect
Outline: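 PXR-Luc HepG2, 2,000 cells/well, 5% charcoal-stripped FBS; 5hr settle; cpd 24hr, 37C/5% CO2; CellTiter-Fluor at 23hr, read 1hr later (fluorescence).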

[2] = Caspase-3/7 induction in HepG2 cells by small molecules, qHTS assay (AID 1346978); also: nearly all actives have a fitted effect of over 15% in size
Outline: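 Caspase-3/7 induction was measured by Caspase-Glo 3/7 luminescence (30 min, room temperature) after a 17 hr compound exposure of wild-type HepG2 cells seeded at 2,000 per well and pre-incubated 5 hr.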

[3] = Caspase-3/7 induction in CHO-K1 cells by small molecules, qHTS cell viability counter screen (AID 1346979); also: nearly all actives have a fitted effect of over 35% in size; also: potency is read from the fitted curve at half-maximal effect
Outline: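 Cells (CHO-K1, wild type) are plated at 1,500 per well and incubated 5hr. Test compounds in DMSO are then pinned in, followed by 16hr at 37C and 5% CO2. Viability is read by CellTiter-Fluor fluorescence after 1hr.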

[4] = Caspase-3/7 induction in CHO-K1 cells by small molecules, qHTS assay (AID 1346980); also: nearly all actives have a fitted effect of over 15% in size
Outline: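 Luminescent Caspase-Glo 3/7 read (30min, room temperature) quantified apoptosis induction. Cells were wild-type CHO-K1, treated with compound for 17hr at 37 C and 5% CO2.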

[5] = Caspase-3/7 induction in HepG2 cells by small molecules, qHTS cell viability counter screen (AID 1346981); also: nearly all actives have a fitted effect of over 30% in size; also: potency is read from the fitted curve at half-maximal effect
Outline: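 Multiplexed with the caspase-3/7 assay: HepG2 cells, 16 hr compound treatment, CellTiter-Fluor viability detection by fluorescence.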

[6] = target: Nuclear receptor subfamily 1 group I member 2 (Homo sapiens) (UniProt O75469); assay: Human pregnane X receptor (PXR) small molecule agonists, qHTS assay (AID 1346982); also: nearly all actives have a fitted effect of over 35% in size; also: potency is read from the fitted curve at half-maximal effect
Nuclear receptor subfamily 1 group I member 2 (Homo sapiens), sequence (O75469 whole entry, looked up): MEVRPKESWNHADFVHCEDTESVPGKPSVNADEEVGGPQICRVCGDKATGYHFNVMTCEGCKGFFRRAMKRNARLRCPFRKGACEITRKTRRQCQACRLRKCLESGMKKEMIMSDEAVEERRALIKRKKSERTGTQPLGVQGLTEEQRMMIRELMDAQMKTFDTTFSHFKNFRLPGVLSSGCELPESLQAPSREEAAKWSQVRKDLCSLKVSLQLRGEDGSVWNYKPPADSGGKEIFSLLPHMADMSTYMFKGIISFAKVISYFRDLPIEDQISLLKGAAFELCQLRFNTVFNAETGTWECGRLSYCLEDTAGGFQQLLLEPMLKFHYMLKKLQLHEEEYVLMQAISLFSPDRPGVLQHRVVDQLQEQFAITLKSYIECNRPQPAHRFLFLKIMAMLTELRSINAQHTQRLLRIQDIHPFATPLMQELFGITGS
Outline: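 We seeded PXR-Luc HepG2 cells in assay medium containing 5% charcoal-stripped FBS, added compounds 5 hr later, incubated 24 hr, and read luminescence with ONE-Glo reagent.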

[7] = target: Cytochrome P450 2D6 (Homo sapiens) (UniProt P10635); assay: Cytochrome P450 Family 2 Subfamily D Member 6 (CYP2D6) small molecule antagonists: luciferase reporter qHTS assay (AID 1671196); also: nearly all actives have a fitted effect of over 50% in size; also: potency is read from the fitted curve at half-maximal effect
Cytochrome P450 2D6 (Homo sapiens), sequence (P10635 whole entry, looked up): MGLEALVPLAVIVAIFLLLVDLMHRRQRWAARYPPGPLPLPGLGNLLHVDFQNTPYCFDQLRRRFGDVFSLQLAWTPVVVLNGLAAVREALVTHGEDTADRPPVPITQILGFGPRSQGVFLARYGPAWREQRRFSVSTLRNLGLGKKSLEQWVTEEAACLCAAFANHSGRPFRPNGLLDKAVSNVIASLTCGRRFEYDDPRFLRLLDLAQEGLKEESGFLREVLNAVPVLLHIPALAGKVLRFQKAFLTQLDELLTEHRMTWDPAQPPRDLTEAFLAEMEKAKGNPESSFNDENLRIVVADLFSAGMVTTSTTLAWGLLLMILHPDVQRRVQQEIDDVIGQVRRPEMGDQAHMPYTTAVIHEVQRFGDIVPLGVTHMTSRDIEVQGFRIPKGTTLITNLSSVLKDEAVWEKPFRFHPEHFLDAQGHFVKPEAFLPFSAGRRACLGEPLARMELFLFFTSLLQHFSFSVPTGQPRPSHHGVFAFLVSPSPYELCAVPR
Outline: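 Luminescence (RLU), read 20 min after detection reagent, indicated CYP2D6 conversion of proluciferin to luciferin during a 1 h NADPH-dependent reaction at room temperature.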

[8] = target: Cytochrome P450 2C19 (Homo sapiens) (UniProt P33261); assay: Cytochrome P450 Family 2 Subfamily C Member 19 (CYP2C19) small molecule antagonists: luciferase reporter qHTS assay (AID 1671197); also: nearly all actives have a fitted effect of over 65% in size; also: potency is read from the fitted curve at half-maximal effect
Cytochrome P450 2C19 (Homo sapiens), sequence (P33261 whole entry, looked up): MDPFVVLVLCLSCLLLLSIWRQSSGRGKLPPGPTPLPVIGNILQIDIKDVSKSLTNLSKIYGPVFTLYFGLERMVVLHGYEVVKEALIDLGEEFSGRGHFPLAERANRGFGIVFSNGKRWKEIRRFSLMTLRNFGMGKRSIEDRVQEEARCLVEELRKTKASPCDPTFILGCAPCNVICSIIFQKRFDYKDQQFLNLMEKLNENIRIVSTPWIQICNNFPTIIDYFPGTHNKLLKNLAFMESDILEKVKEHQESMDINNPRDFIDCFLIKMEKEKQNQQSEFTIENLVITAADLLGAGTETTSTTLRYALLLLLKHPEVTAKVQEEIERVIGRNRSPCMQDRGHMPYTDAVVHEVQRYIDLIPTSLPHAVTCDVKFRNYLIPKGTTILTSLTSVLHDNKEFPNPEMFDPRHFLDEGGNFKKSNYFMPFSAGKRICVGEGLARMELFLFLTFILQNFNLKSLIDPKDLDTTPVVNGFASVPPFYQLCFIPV
Outline: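 CYP2C19 P450-Glo, 1536-well qHTS. Cpd + enzyme/proluciferin substrate 10 min RT; + NADPH regen, 37C 1 h; stop with luciferin detection reagent, 20 min RT, luminescence (RLU). Pos ctrl ketoconazole.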

[9] = target: Cytochrome P450 2C9 (Homo sapiens) (UniProt P11712); assay: Cytochrome P450 Family 2 Subfamily C Member 9 (CYP2C9) small molecule antagonists: luciferase reporter qHTS assay (AID 1671198); also: nearly all actives have a fitted effect of over 50% in size; also: potency is read from the fitted curve at half-maximal effect
Cytochrome P450 2C9 (Homo sapiens), sequence (P11712 whole entry, looked up): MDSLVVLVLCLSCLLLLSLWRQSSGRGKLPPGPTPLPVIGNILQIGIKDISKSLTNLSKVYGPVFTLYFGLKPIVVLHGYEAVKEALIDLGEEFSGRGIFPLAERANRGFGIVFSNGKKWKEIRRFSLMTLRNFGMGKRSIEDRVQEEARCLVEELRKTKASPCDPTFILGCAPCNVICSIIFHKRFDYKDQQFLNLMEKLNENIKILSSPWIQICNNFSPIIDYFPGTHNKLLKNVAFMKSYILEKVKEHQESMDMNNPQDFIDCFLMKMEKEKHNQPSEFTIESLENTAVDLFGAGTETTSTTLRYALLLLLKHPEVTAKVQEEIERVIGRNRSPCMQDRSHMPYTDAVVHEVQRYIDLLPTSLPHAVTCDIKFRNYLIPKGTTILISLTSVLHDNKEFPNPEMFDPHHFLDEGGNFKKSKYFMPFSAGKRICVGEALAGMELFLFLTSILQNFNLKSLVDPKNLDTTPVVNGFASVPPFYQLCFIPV
Outline: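 Enzyme-substrate mix preincubated with compound 10 min at room temperature; reaction started with NADPH regeneration solution, 1 h 37C. Luminescent luciferin product read after 20 min detection reagent.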

[10] = target: Cytochrome P450 1A2 (Homo sapiens) (UniProt P05177); assay: Cytochrome P450 Family 1 Subfamily A Member 2 (CYP1A2) small molecule antagonists: luciferase reporter qHTS assay (AID 1671199); also: nearly all actives have a fitted effect of over 50% in size; also: potency is read from the fitted curve at half-maximal effect
Cytochrome P450 1A2 (Homo sapiens), sequence (P05177 whole entry, looked up): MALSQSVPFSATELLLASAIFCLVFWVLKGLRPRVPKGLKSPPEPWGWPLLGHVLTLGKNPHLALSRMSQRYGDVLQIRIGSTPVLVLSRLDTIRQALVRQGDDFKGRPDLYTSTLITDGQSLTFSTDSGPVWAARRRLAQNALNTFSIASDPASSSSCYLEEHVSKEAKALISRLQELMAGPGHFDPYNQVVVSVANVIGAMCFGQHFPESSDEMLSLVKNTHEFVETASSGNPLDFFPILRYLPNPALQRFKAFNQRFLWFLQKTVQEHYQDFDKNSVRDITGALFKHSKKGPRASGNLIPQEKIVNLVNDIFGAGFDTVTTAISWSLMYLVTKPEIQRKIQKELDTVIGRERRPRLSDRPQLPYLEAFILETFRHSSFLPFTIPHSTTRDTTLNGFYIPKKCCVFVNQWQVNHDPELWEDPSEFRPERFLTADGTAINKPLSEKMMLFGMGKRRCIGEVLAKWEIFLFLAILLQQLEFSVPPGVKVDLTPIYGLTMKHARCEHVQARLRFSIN
Outline: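 CYP1A2 turnover of a luminogenic substrate was quantified after 1 h with NADPH regeneration at room temperature. Furafylline served as positive control.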

[11] = target: Voltage-gated inwardly rectifying potassium channel KCNH2 (Homo sapiens) (UniProt Q12809); assay: Human Ether-a-go-go-Related Gene (hERG) channel small molecule antagonists: fluorescence cell-based qHTS assay (AID 1671200)
Voltage-gated inwardly rectifying potassium channel KCNH2 (Homo sapiens), sequence (Q12809 whole entry, looked up): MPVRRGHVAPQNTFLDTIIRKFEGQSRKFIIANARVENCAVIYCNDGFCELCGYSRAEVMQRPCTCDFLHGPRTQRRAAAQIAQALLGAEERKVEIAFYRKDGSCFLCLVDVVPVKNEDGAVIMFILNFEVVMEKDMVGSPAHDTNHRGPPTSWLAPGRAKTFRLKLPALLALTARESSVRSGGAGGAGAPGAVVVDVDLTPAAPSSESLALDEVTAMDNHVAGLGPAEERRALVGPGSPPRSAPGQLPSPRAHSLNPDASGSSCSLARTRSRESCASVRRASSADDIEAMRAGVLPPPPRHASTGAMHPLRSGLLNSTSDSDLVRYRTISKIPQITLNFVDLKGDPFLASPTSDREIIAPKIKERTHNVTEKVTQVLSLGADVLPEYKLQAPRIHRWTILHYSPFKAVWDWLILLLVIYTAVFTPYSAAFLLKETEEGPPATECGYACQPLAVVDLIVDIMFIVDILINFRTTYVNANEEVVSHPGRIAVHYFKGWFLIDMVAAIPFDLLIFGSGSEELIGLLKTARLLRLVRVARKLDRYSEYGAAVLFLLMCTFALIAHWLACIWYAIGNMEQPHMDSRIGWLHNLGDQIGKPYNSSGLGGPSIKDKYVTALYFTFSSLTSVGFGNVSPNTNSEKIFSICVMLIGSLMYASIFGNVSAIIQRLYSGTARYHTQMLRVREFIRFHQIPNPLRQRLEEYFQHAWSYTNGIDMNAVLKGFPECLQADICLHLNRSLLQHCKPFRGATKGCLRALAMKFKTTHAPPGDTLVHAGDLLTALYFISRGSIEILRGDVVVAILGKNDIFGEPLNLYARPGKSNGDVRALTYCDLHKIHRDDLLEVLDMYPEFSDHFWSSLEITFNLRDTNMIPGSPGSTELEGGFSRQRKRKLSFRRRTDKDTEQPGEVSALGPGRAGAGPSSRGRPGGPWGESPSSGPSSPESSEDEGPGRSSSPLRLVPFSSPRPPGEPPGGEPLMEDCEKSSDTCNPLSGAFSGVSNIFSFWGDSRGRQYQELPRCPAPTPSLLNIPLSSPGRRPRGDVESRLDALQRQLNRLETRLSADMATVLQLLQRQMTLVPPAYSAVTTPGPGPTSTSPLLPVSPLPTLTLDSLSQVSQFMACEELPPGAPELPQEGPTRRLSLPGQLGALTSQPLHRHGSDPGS
Outline: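 Channel function was assessed by thallium flux. Cells seeded the previous day and kept at 37 C took up FluxOR II dye over 1 h in the dark at room temperature, then sat another 10 min before stimulation.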

[12] = target: Cytochrome P450 3A4 (Homo sapiens) (UniProt P08684); assay: Cytochrome P450 Family 3 Subfamily A Member 4 (CYP3A4) small molecule antagonists: luciferase reporter qHTS assay (AID 1671201)
Cytochrome P450 3A4 (Homo sapiens), sequence (P08684 whole entry, looked up): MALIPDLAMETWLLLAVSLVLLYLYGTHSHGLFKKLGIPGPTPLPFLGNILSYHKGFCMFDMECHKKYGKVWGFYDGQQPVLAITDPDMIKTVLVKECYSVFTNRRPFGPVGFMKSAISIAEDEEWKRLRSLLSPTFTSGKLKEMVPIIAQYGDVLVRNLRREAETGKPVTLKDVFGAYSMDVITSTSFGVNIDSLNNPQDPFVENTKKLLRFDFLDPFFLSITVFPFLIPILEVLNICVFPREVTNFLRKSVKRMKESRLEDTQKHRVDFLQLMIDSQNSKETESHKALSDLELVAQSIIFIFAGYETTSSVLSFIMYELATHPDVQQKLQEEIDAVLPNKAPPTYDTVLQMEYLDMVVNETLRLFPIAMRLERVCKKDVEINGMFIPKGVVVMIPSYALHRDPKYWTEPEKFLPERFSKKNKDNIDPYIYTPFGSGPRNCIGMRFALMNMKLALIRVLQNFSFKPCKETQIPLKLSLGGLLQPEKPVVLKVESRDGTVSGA
Outline: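 Compounds in DMSO were pin-transferred onto CYP3A4 enzyme-substrate mix and held 10 min at room temperature. NADPH regenerating solution started the reaction for 1 h; luciferin detection reagent stopped it, and luminescence was read after 20 min.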

[13] = target: Nuclear receptor subfamily 1 group I member 2 (Rattus norvegicus) (UniProt Q9R1A7); assay: Rat pregnane X receptor (rPXR) activation by small molecules, qHTS assay (AID 1346983); conditions: rPXR luciferase reporter cells, One-Glo luminescence, 24 h; stronger effect = higher value; also: nearly all actives have a fitted effect of over 20% in size
Nuclear receptor subfamily 1 group I member 2 (Rattus norvegicus), sequence (Q9R1A7 whole entry, looked up): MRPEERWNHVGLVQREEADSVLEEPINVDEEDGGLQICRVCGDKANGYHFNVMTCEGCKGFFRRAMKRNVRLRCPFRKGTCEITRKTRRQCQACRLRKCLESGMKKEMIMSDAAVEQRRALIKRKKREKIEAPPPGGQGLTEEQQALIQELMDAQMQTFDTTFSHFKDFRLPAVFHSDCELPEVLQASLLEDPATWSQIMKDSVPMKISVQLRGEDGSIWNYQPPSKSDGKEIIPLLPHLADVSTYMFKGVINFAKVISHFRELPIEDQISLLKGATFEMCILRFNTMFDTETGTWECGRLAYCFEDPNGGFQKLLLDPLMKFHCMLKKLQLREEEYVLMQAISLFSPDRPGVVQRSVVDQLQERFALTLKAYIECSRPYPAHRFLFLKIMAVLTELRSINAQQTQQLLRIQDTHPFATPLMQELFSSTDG
Outline: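 Luminescent readout (One-Glo luciferase, 30 min room temperature) followed 24 hr compound treatment at 37 C of rPXR cells plated 2,000 per well and preincubated 5hr; qHTS format with compounds delivered in DMSO.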

[14] = target: Nuclear receptor subfamily 1 group I member 2 (Homo sapiens) (UniProt O75469); assay: Human pregnane X receptor (PXR) activation by small molecules, qHTS assay (AID 1346985); also: nearly all actives have a fitted effect of over 40% in size
Outline: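 DPX-2 cells (HepG2 co-transfected with a PXR response element and a CYP3A4-promoter luciferase construct) were seeded at 2,000 per well, rested 5 hr at 37C, then exposed to DMSO-dissolved compounds for 24 hr. Activation was read as luciferase luminescence.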
% is scaled to controls: 0 for no effect and ±100 for the full control effect.

CCCCCCC(O)CCCCCCCCCCC(=O)O (stereo unspecified)
inactive: Potency [1] | Potency [2] | Potency [3] | Potency [4] | Potency [5] | Potency [6] | Potency [7] | Potency [8] | Potency [9] | Potency [10] | Potency [11] | Potency [12]

COc1cc(C(=S)N2CCOCC2)ccc1O
inactive: Potency [1] | Potency [2] | Potency [3] | Potency [4] | Potency [5] | Potency [6] | max activation [13] -1.33% | Potency [14] | Potency [7] | Potency [9] | Potency [10] | Potency [11] | Potency [12]

Cc1ccc(S(=O)(=O)Oc2ccc(N=Nc3ccc(-c4ccc(N=Nc5c(O)ccc6cc(S(=O)(=O)O)cc(S(=O)(=O)O)c56)c(C)c4)cc3C)cc2)cc1
6.89 µM (active) and inactive: Potency [6]
inactive: Potency [2] | Potency [4] | Potency [11]
active: Potency [1] 11.2 µM and 8.92 µM | Potency [3] 15.4 µM and 10 µM | Potency [5] 19.4 µM and 15.9 µM | Potency [7] 40.1 µM and 26 µM | Potency [8] 28.4 µM and 51.9 µM | Potency [9] 35.7 µM and 26 µM | Potency [10] 56.6 µM and 23.2 µM

COc1nc(C)nc(Cl)c1NC1=NCCN1
inactive: Potency [1] | Potency [2] | Potency [3] | Potency [4] | Potency [5] | Potency [6] | max activation [13] -0.617% | Potency [14] | Potency [7] | Potency [8] | Potency [9] | Potency [10] | Potency [11] | Potency [12]

COC(=O)c1cccc(C(=O)OC)c1
inactive: Potency [1] | Potency [2] | Potency [3] | Potency [4] | Potency [5] | Potency [6] | Potency [7] | Potency [8] | Potency [9] | Potency [11] | Potency [12]
active: Potency [10] 12.4 µM and 11.2 µM

CCC[C@H](N[C@@H](C)C(=O)N1[C@H](C(=O)O)C[C@@H]2CCCC[C@@H]21)C(=O)OCC
inactive: Potency [1] | Potency [2] | Potency [3] | Potency [4] | Potency [5] | Potency [6] | Potency [7] | Potency [8] | Potency [9] | Potency [11] | Potency [12]
17.4 µM (active) and inactive: Potency [10]

NCCCCCC(=O)O
inactive: Potency [1] | Potency [2] | Potency [3] | Potency [4] | Potency [5] | Potency [6] | max activation [13] 1.85% | Potency [14] | Potency [7] | Potency [8] | Potency [9] | Potency [10] | Potency [11] | Potency [12]

CCC(C)(Oc1ccc(C2(c3ccc(OC(C)(CC)C(=O)O)cc3)CCCCC2)cc1)C(=O)O (stereo unspecified)
inactive: Potency [1] | Potency [2] | Potency [3] | Potency [4] | Potency [5] | Potency [6] | max activation [13] -0.804% | Potency [14] | Potency [7] | Potency [8] | Potency [9] | Potency [10] | Potency [11] | Potency [12]

c1cnc2cc3c(cc2n1)C1CNCC3C1
inactive: Potency [1] | Potency [2] | Potency [3] | Potency [4] | Potency [5] | Potency [6] | Potency [7] | Potency [8] | Potency [9] | Potency [10] | Potency [11]

CCOC(=O)C(C)C(C)=O (stereo unspecified)
active: Potency [10] 35.8 µM
inactive: Potency [1] | Potency [2] | Potency [3] | Potency [4] | Potency [5] | Potency [6] | Potency [7] | Potency [8] | Potency [9] | Potency [11] | Potency [12]

COc1ccc(COC(C)=O)cc1
45.6 µM (active) and inactive: Potency [8]
inactive: Potency [1] | Potency [2] | Potency [3] | Potency [4] | Potency [5] | Potency [6] | Potency [7] | Potency [9] | Potency [11] | Potency [12]
active: Potency [10] 28.8 µM and 44.8 µM

O=C(OCc1ccccc1)c1ccc(O)cc1
inactive: Potency [1] | Potency [2] | Potency [3] | Potency [4] | Potency [5] | Potency [6] | max activation [13] 0.826% | Potency [14] | Potency [11]
